The record followed here is ChEMBL document CHEMBL1157539, “Thousands of chemical starting points for antimalarial lead identification” (Nature, 2010).

Molecules are shown by their SMILES. In all, about 13,000 compounds were measured (“IFI”: median about 4, highest 2% from about 17 on). What follows is part of a selection rich in the highest values, with near analogues and random picks from the rest.

This assay can be described thus: GSK_TCMDC: Inhibition Frequency Index (IFI). The number of non-kinase HTS assays where a compound showed > 50 % inhibition, expressed as a percentage of the number of such assays in which the compound was tested. It counts as functional.
In turn, `COc1cc([N+](=O)[O-])ccc1NC(=O)Nc1ccc(OC(F)(F)F)cc1` came in with an IFI of 18.4%.
The same measure for `CN(C)CCC(O)C=C(c1ccc(Cl)cc1)c1ccc(Cl)cc1` (configuration not stated): 4.69%.
The same measure for `OC(CNc1ccnc(Nc2cccc(Cl)c2)n1)c1ccccc1C(F)(F)F` (configuration not stated): 20.4%; for `COC(=O)c1ccc2nc(-c3cc(-c4cccc(-c5ccccc5)c4)cnc3N)[nH]c2c1`: 2.94%.
The same measure for `CCN(CC)C(C)(C)CN(Cc1ccc(-c2ccc(C(F)(F)F)cc2)cc1)C(=O)Cn1c(CCc2cccc(F)c2F)nc(=O)c2ccccc21`: 6.94%; for `Cc1ccc(CNC(=O)[C@H](CCCN)Nc2cc(C)nc(NCC3CCCCC3)n2)cc1`: 4.88%; for `CCN1CCC(N(Cc2ccc(-c3ccc(C(F)(F)F)cc3)cc2)C(=O)Cn2c(SCc3cccc(F)c3F)cc(=O)c3ccccc32)C1` (configuration not stated): 7.14%.
With `N#Cc1cccc(CN2CCCN(Cc3ccc(C(=O)Nc4ccc(Cl)cc4)cc3)CC2)c1`, the IFI came to 7.87%.
The same measure for `c1ccc2c(NCCCCCCCCNc3ccnc4ccccc34)ccnc2c1`: 8.27%.
Molecule `COc1cccc(NC(=O)c2cc(Br)cc(N3CCN(c4ccncc4)CC3)c2)c1` returned an IFI of 12.5%.
Next, `O=C(Nc1cccc(Cl)c1)c1cnc(N2CCN(c3ccncc3)CC2)c(Cl)c1`: 16.7%.
Next, `O=C(Nc1ccc(OC(F)(F)F)cc1)Nc1ccc([N+](=O)[O-])cc1`: 20.1%; `O=C(NCCc1ccccc1)N(Cc1ccccc1-c1ccc(CNCCc2ccccc2)cc1)C1CCN(Cc2ccccc2)CC1`: 7.86%; `Cc1cc(OCC2CCN(c3ncc(C(=O)NC4CC4)cc3Cl)CC2)ccc1F`: 9.8%.
Next, `NC(=O)c1cccc(C(=O)Nc2ccc(-c3cccc(-c4nc5cc(F)ccc5[nH]4)c3)cc2)c1`: 1.74%; `COc1ccc(COc2cc(NCCCN)nc3ccccc23)cc1`: 0%; `c1ccc(Oc2ccc(Nc3ccnc(Nc4cccc(CNCCCN5CCOCC5)c4)n3)cc2)cc1`: 7.41%.
Consider `CN1CC[C@@H](Oc2cc(NC(=O)Nc3ccc(Cl)c(C(F)(F)F)c3)ccc2Cl)C1`, for which the IFI is 7.63%.
The same measure for `CCCOc1ccc(CCNCCCCNCCc2ccc(OCCC)c3ccccc23)c2ccccc12`: 12.5%; for `COc1cccc(NC(=O)Nc2ccc(Nc3nc(C)cc(N4CCCC4)n3)cc2)c1`: 17.3%; for `CN1CCN(c2ccc(Nc3c(C(N)=O)cnc4cc(-c5ccoc5)ccc34)cc2)CC1`: 4.73%.
Consider `Cc1ccc(C2(CN3CCC(NC(=O)c4n[nH]cc4Cl)CC3)CCCCC2)cc1`, for which the IFI was 8.33%.
Next, `CC(C)C(=O)NC(c1ccc(N(C)C)cc1)c1cc(Cl)c2cccnc2c1O` (configuration not stated): 5.38%.
Next, `COc1ccccc1-c1ccc(C(=O)NCC2CCCN(Cc3cccc(C(F)(F)F)c3)C2)s1` (configuration not stated): 3.7%.
Next, `Cc1ccc(NC(=O)Nc2ccc(Cl)cc2)cc1-c1ccc(C(=O)Nc2ccncc2)cc1`: 21.1%.
Take `COc1ccc(CNCc2ccc(-c3cccc(-c4nc5cc(C(F)(F)F)ccc5[nH]4)c3)cc2)cc1`: the IFI amounted to 14.3%.
The same measure for `O=C(NC1CCC(N2CCC(c3ccccc3C(F)(F)F)CC2)CC1)c1cc2ccccc2[nH]1` (configuration not stated): 10.4%; for `Oc1ccc(CCNc2nc(NCCCOc3cccc(-c4ccccc4)c3)nc(N3CCNCC3)n2)cc1`: 18.8%.
Next, `O=C(CCc1c[nH]cn1)Nc1ccc(-c2ccc(-c3nc4ccccc4[nH]3)cc2)cc1`: 3.51%; `COc1c(OC)c(OC)c2ccccc2c1CNCCCCCCNCc1c(OC)c(OC)c(OC)c2ccccc12`: 14.8%; `Oc1ccc(CCNc2nc(NCc3ccc4cc(Cl)ccc4c3)nc(N3CCNCC3)n2)cc1`: 17.2%.
Next, `NCC1CCCN1Cc1cccc(-c2ccc(-c3nc4ccccc4[nH]3)s2)c1` (configuration not stated): 0.97%.
The molecule `OCC1CCN(Cc2ccc(-c3ccc(-c4nc5cc(F)ccc5[nH]4)cc3)cc2)CC1` showed an IFI of 2.94%.
Next, `Clc1cccc(Nc2ccc3c(N4CCCCC4)ncnc3n2)c1`: 8.33%; `Cc1nc(-c2cccc(Nc3nccc(NCC(O)c4ccccc4C(F)(F)F)n3)c2)cs1` (configuration not stated): 22.8%; `COc1ccc(CNC(=O)c2cnc3c(O)cccc3c2Nc2cccc(NC(=O)c3ccc(Cl)c(Cl)c3)c2)cc1`: 7.81%.
In turn, `COc1ccc(NS(=O)(=O)c2ccc(C(=O)Nc3ccc(OC(F)(F)F)cc3)cc2)cc1N1CCN(CC2CC2)CC1` returned an IFI of 8.49%.
As to `CCCCCCOc1ccc(/C(N)=N\Cc2ccccc2)c2c1CCCC2`, the IFI came to 13.3%.
The same measure for `CC(C)CCNC(=O)C1Cc2c([nH]c3ccc(Br)cc23)C2(CCN(Cc3ccccc3)CC2)N1` (configuration not stated): 7.04%.
`O=C(Nc1ccc(-c2cccc(-c3nc4cc(C(F)(F)F)ccc4[nH]3)c2)cc1)c1ccncc1` yielded an IFI of 6.42%.
Next, `CS(=O)(=O)NCCCNCc1ccc(-c2ccc(-c3nc4cc(C(F)(F)F)ccc4[nH]3)s2)cc1`: 4.95%; `CN1CCC(N2CCN(Cc3cccc(-c4ccc(-c5nc6cc(C(F)(F)F)ccc6[nH]5)cc4)c3)CC2)CC1`: 9.72%; `COc1ccc(Cl)cc1C(=O)Nc1ccc(-c2nc3ccccc3[nH]2)cc1`: 6.52%.
Next, `Cc1[nH]cnc1CSCCN/C(=N\C#N)NCCCCCCCCN/C(=N/C#N)NCCSCc1nc[nH]c1C`: 1.49%; `CN1CCC(NCc2cccc(-c3cccc(S(=O)(=O)NCc4ccccc4)c3)c2)CC1`: 11.2%; `C[C@H](Cc1ccc(OCCCCCCOc2ccc(C[C@@H](C)NC[C@H](O)c3cccc(Cl)c3)cc2)cc1)NC[C@H](O)c1cccc(Cl)c1`: 16.9%.
The same measure for `CC(C)(C)c1ccc(OCCCON2C(N)=NC(N)=NC2(C)C)cc1`: 18.1%; for `Cc1ccc2[nH]c(-c3ccccc3)cc(=NN=Cc3cccnc3)c2c1`: 1.52%; for `CCCc1cc(C(C)=O)ccc1OCCCON1C(=N)N=C(N)NC1(C)C`: 3.68%.
In the case of `CCN(CC)CCOc1ccc(C(O)(C#CC(O)(c2ccccc2)c2ccc(OCCN(CC)CC)cc2)c2ccccc2)cc1` (configuration not stated), the IFI came to 6.52%.
The same measure for `CCn1c(-c2nonc2N)nc2c(-c3cccc(NC(=O)Nc4ccc5c(c4)CCC5)c3)ncc(OCCCN)c21`: 14.8%.
The same measure for `Fc1ccc2c(NN=Cc3ccc(Cl)cc3)ccnc2c1`: 0.74%.
`COc1c(CCNCCCCNCCc2cc(Cl)c3ccccc3c2OC)cc(Cl)c2ccccc12` came in with an IFI of 19%.
Consider `CC(C)(C(=O)Nc1ccc(C2CCC(NCC3CC3)CC2)c(Cl)c1)c1cccc(OC(F)F)c1` (configuration not stated), for which the IFI was 23.4%.
The same measure for `Cc1ccoc1C(=O)Nc1cccc(-c2cccc(-c3nc4cc(C(F)(F)F)ccc4[nH]3)c2)c1`: 6.48%; for `Cn1nccc1C(=O)NCCNCc1ccc(-c2ccc(-c3nc4cc(F)ccc4[nH]3)cc2)cc1`: 8.91%; for `CC(Cc1ccc(OCCN2CCN(c3cccc(Cl)c3)CC2)cc1)NCC(O)c1cccc(C(F)(F)F)c1` (configuration not stated): 17.2%.
Next, `COc1ccccc1/C=C/C(=O)NC1CCC(CCN2CCc3ccc(-c4cc(C)no4)cc3CC2)CC1` (configuration not stated): 3.88%.
Next, `Cc1noc(C)c1-c1cccc(CNCc2cccc(-c3cccc(-c4nc5ccccc5[nH]4)c3)c2)c1`: 3.92%.
For `COC(=O)c1ccc(-c2ccc(-c3cccnc3)cc2C)cc1`, the IFI turned out to be 21.7%.
The same measure for `Cc1ccc(Nc2nc(C)cc(NC3CC3)n2)cc1`: 4.62%; for `CNC(=O)c1cnc(Nc2ccc(N3CCN(C)CC3)cc2)nc1Nc1cccc(OC)c1`: 4.48%; for `O=C(Nc1cccc(F)c1)NC1CCN(CCCCCNC(=O)C2CC2c2ccc(Cl)c(Cl)c2)CC1` (configuration not stated): 11.5%.
In turn, `COc1ccc2nccc([C@@H](O)CN3CCC(NCc4nc5cc(F)cc(F)c5[nH]4)CC3)c2c1` registered an IFI of 3.65%.
Molecule `COc1ccc(CC(Cc2ccc(OC)cc2)NCC(O)c2cccc(Cl)c2)cc1` (configuration not stated) gave an IFI of 4.86%.
Next, `CC(C)COc1ccc(Cl)cc1Cc1ccc(-c2nc3c(F)cccc3[nH]2)o1`: 15.5%; `Cc1cc(N2CCCC2)nc(Nc2ccc(NC(=O)Cc3ccccc3)cc2)n1`: 15.4%; `CCCCN1CCN(c2cc(NS(=O)(=O)c3ccc(C(=O)Nc4ccc(C(F)(F)F)cc4)cc3)ccc2OC)CC1`: 3.97%.
The molecule `NC(=O)C1CCN(Cc2ccc(-c3cccc(-c4nc5cc(F)ccc5[nH]4)c3)cc2)CC1` displayed an IFI of 0%.
`Cc1ccc(C)c(NC(=O)CC2C(=O)N(c3ccccc3)C(=S)N2Cc2ccco2)c1` (configuration not stated): the IFI stood at 0.76%.
The same measure for `Cc1ccc(NC(=O)c2cccc(C#N)c2)cc1-c1ccc(C(=O)Nc2ccncc2)cc1`: 24.6%; for `CCc1ccc(CN2CCC(CNC(=O)c3cc(-c4cccc(Cl)c4)cs3)C2)cc1` (configuration not stated): 8.16%.
Next, `CC1(CCc2ccccc2)N=C(N)N=C(N)C1c1ccc(Cl)c(Cl)c1` (configuration not stated): 2.94%.
For `COc1ccc(-c2ccccc2OCCCNc2nc(NCCc3ccc(O)cc3)nc(N3CCNCC3)n2)cc1`, the IFI amounted to 13.8%.
The same measure for `Cc1cccc2nc(-c3ccc(-c4ccc(NC(=O)Nc5ccsc5)cc4)cc3)[nH]c12`: 8%.
The same measure for `Oc1ccc(CCNc2nc(NCCCOc3ccccc3-c3ccc(C(F)(F)F)cc3)nc(N3CCNCC3)n2)cc1`: 17.2%; for `CC(C)(C(=O)Nc1ccc(N2CCC3(CCCN(CC4CC4)C3)CC2)c(Cl)c1)c1cccc(C(F)(F)F)c1`: 6.67%.
In turn, `CC1(C)NC(N)=NC(=N)N1OCCCCOc1ccccc1` displayed an IFI of 2.17%.
Next, `CCn1c(-c2nonc2N)nc2c(-c3cccc(NC(=O)Nc4cccc(C(F)(F)F)c4)c3)ncc(OCCCN)c21`: 14.6%.
Next, `Cc1c(N=O)cc(C(C)(C)C)c(O)c1C(=O)Nc1ccc([N+](=O)[O-])cc1Cl`: 25.2%.
Turning to `COc1ccc(CCNCCCCCCNCCc2ccccc2Cl)cc1OC`, the IFI was 2.88%.
Next, `COc1ccc(CNCc2cccc(-c3ccc(-c4nc5ccccc5[nH]4)s3)c2)cc1`: 7.69%; `CC(C)C[C@H](NC(=O)c1cc2ccccc2s1)C(=O)N[C@H]1CCN(Cc2ccc(I)c(OC3CCN(C)C3)c2)C1` (some centres not stated): 16.7%.
Next, `NOCCCCOc1ccc(Cl)cc1`: 0%.
In the case of `C[C@H](Cc1ccc(OCCNC[C@H](O)c2cccc(Cl)c2)cc1)NC[C@H](O)c1ccc(Cl)c(Cl)c1`, the IFI worked out at 11.4%.
Next, `COc1cc(F)c2nccc([C@@H](O)CN3CCC(NCc4cc5c(cc4F)OCCO5)CC3)c2c1`: 1.59%; `Cc1ccc(CNC(=O)[C@H](CC(C)C)Nc2cc(C)nc(NCC3CCCCC3)n2)cc1`: 19.1%.
Next, `C=CCOC(=O)N1CCC(CNCc2ccc(-c3ccc(-c4nc5ccccc5[nH]4)s3)cc2)C1` (configuration not stated): 11%; `Cc1ccc2c(=NN=Cc3cccc(Cl)c3)cc(C)[nH]c2c1`: 10.1%; `CN1CCC(C(=O)Nc2cccc(-c3cccc(-c4nc5cc(F)ccc5[nH]4)c3)c2)CC1`: 4.24%.
The same measure for `Clc1ccc(CNc2ccnc(NCc3cccnc3N3CCCC3)n2)c(Cl)c1`: 16.7%; for `CCCc1cccc(OC)c1OCCCON1C(N)=NC(N)=NC1(C)C`: 4.51%.
